Common to all, as to format: functional
Assay [1] concerns the target Solute carrier family 2, facilitated glucose transporter member 1 (Homo sapiens) (UniProt P11166). Kind of assay: ST_JUDE_LEISH: Cytotoxicity at 2uM final concentration against transgenic Leishmania Mexicana promastigotes LmGLUT1 that are glucose transport deficient and complemented with the human glucose transporter GLUT1. Activity is measured by DNA content using SYBR green in vitro.

Assay [2] addresses Hexose transporter 1 (Plasmodium falciparum) (UniProt O97467). Kind of assay: ST_JUDE_LEISH: Cytotoxicity at 2uM final concentration against transgenic Leishmania Mexicana promastigotes LmPfHT that are glucose transport deficient and complemented with the Plasmodium falciparum hexose transporter. Activity is measured by DNA content using SYBR green in vitro.
Assay [3] addresses Glucose transporter (Leishmania mexicana) (UniProt O61059). As to the kind of experiment: ST_JUDE_LEISH: Cytotoxicity at 2uM final concentration against transgenic Leishmania Mexicana promastigotes LmGT2 that are glucose transport deficient and complemented with the L. Mexicana glucose transporter 2. Activity is measured by DNA content using SYBR green in vitro.

We go through 35 molecules from ChEMBL document CHEMBL3433997, “St. Jude Leishmania screening dataset” (2016).

Where “and” joins values, the source holds several entries; their conditions need not be identical. Equal values may be shown once.

Sequence of Solute carrier family 2, facilitated glucose transporter member 1 (Homo sapiens) (P11166 whole entry): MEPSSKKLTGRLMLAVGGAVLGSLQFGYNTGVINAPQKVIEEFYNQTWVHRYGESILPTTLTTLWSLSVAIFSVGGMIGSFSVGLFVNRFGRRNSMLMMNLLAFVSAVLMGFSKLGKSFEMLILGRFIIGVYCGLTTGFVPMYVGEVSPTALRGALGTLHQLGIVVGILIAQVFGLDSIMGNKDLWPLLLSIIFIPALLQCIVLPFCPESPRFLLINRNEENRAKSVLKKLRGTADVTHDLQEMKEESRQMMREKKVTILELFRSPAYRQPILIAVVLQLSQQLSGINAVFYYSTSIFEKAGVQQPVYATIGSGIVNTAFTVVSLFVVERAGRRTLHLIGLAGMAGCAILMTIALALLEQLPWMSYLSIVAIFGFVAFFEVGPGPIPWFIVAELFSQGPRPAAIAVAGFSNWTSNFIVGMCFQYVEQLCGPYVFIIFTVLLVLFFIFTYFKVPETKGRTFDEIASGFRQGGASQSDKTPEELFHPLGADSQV

The inhibition is the drop in the measured response relative to a control, in per cent. Turning to `O=C(/C=C/c1cc([N+](=O)[O-])ccc1Cl)NC1CCC(CN2CCC(c3c[nH]c4ccccc34)CC2)CC1` (stereo not given), the inhibition in assay [1] is 2.1%; in assay [2] it was 1.69%; in assay [3] it was 2.13%.
On to `O=C(c1cccs1)N(Cc1cccc(-c2ccc(CNC3CCCC3)cc2)c1)C1CCN(Cc2ccccc2)CC1`, for which the inhibition in assay [1] came out at 10.1%; in assay [2], 10%; in assay [3], 9.21%.
Turning to `CCC(C)CN1CCC(N(C)c2cc(NC(=O)c3ccc(F)cc3)ccn2)CC1` (stereo not given), the inhibition was -0.37% in assay [1], 0.64% in assay [2] and 2.38% in assay [3].
The like results for `COc1ccc(CCNCc2ccc3c(C)cc(N)nc3c2)cc1` were, in that order, 0.82%, 2.73% and 2.71%.
With `O=C(Cc1cc(=O)oc2cc(O)ccc12)N1CCC(CN2CCC(c3c[nH]c4ccccc34)CC2)CC1`, the inhibition in assay [1] is 4.12%; in assay [2] it was 5.46%; in assay [3], 5%.
For `CN(c1cc(NC(=O)c2ccccc2)ccn1)C1CCN(Cc2cccc(F)c2)CC1` the same measures were 1.23%, 4.2% and 2.33%.
Take `CN(C)CCCn1cc(C(=O)OC2CC3CCC(C2)N3C)c2cc(-c3ccccc3)ccc21` (stereo not given): the inhibition came out at 12.9% in assay [1], 6.68% in assay [2] and 9.57% in assay [3].
On to `O=[N+]([O-])c1ccc(Oc2c(Cl)cc(S(=O)(=O)N3CCC(CN4CCC(c5c[nH]c6ccccc56)CC4)CC3)cc2Cl)c(Cl)c1`, for which the inhibition in assay [1] is 1.89%; in assay [2], 0.25%; in assay [3] it was 3.15%.
Take `COc1cccc(C2(NC[C@@H](O)[C@H](Cc3ccccc3)NC(=O)c3ccccc3)CCCCC2)c1`: the inhibition in assay [1] is 0.07%; in assay [2], -1.37%; in assay [3] it was -4.56%.
As to `O=C(/C=C/c1ccc(Cl)c(Cl)c1)N1CCC(CN2CCC(c3c[nH]c4ccccc34)C(O)C2)CC1` (stereo not given), the inhibition in assay [1] was determined as 7.48%; in assay [2], 2.3%; in assay [3], 0.72%.
For the molecule `OC(CNC1CCCCCC1)c1ccc(Cl)c(Cl)c1` (stereo not given), the inhibition in assay [1] is -0.7%; in assay [2], 0.32%; in assay [3] it was -0.87%.
Regarding `O=C(C=C1c2ccccc2-c2ccccc21)NC1CCC(CN2CCC(c3c[nH]c4ccccc34)CC2)CC1` (stereo not given), the inhibition in assay [1] is 0.2% and -2.16%; in assay [2] it was 0.36% and -1.31%; in assay [3], -0.17% and -1.28%.
For `Cc1cc2ccc(CNCCc3ccccc3Br)cc2nc1N`, the inhibition in assay [1] worked out at 3.28%; in assay [2], 2.77%; in assay [3], 3.87%.
As for `Oc1ccc(CN2CCN(CCOC(c3ccc(F)cc3)c3ccc(F)cc3)CC2)cc1Cl`, the inhibition was 4.68% in assay [1], -0.31% in assay [2] and -0.74% in assay [3].
Turning to `COc1cccc(C2(C)CCN(CCCCNC(=O)c3ccc(NC(=O)c4ccc(Cl)cc4)cc3)CC2)c1`, the inhibition was -1.81% in assay [1], -1.78% in assay [2] and -3.4% in assay [3].
Take `CCc1ccc(CC(C)NCC(O)c2ccccc2)cc1` (stereo not given): the results for the inhibition in assay [1], in assay [2] and in assay [3] were 1.06%, 1.04% and 1.94%, respectively.
`C[C@@H]1C[C@@H]([C@H](O)CC2CC(=O)NC(=O)C2)C(=O)[C@@H](C)C1`: the figures for the inhibition in assay [1], in assay [2] and in assay [3] were 90%, 90.8% and 88.7%, respectively.
For `O=C(/C=C/c1ccc(Cl)c(Cl)c1)NC1CCC(N2CCC(c3c[nH]c4ccccc34)CC2)CC1` (stereo not given) the same measures were 26%, 6.98% and 4.41%.
Consider `CN(c1cc(NC(=O)c2cccs2)ccn1)C1CCN(Cc2cccc(C#N)c2)CC1`, for which the inhibition in assay [1] was 8.2%; in assay [2], 9.92%; in assay [3], 8.95%.
For `CN(Cc1ccccc1)C1CCN(CCc2c[nH]c3ccc(F)cc23)CC1`, the inhibition was 6.41% in assay [1], 5.56% in assay [2] and 7.12% in assay [3].
`COc1ccc(N(c2nc(-c3cc(Cl)ccc3Cl)cs2)C2CCNCC2)cc1`: the inhibition is 0.66% in assay [1], -0.12% in assay [2] and 1.62% in assay [3].
Take `CCOC(=O)c1c(C)n(C2CCCCC2)c2cc(Br)c(O)cc12`: the inhibition in assay [1] is -0.53%; in assay [2], -0.38%; in assay [3], -0.74%.
In the case of `CCCCC1(NC(=O)[C@H](CC(C)C)Nc2ccc(C#N)c3ccccc23)CCCCC1`, the inhibition in assay [1] stood at 1.12%; in assay [2], 4.9%; in assay [3], 2.56%.
With `Cc1[nH]c2ccc(O)cc2c1C1CCN(CC2CCC(NC(=O)/C=C/c3c(Cl)cccc3Cl)CC2)CC1` (stereo not given), the values for the inhibition in assay [1], in assay [2] and in assay [3] were 1.67%, 0.48% and 3.62%, respectively.
The like results for `COc1ccc(C2CNCc3c2cc(OC)c(OC)c3Cl)cc1` (stereo not given) were, in that order, 4.33%, 4.69% and -0.73%.
For `CCOC(=O)c1c(C)n(C2CCCCCC2)c2cc(Br)c(O)cc12`, the values for the inhibition in assay [1], in assay [2] and in assay [3] were 2.52%, 0.67% and 4.54%, respectively.
As to `COc1ccc(OC)c(C=CC(=O)NC2CCC(CN3CCC(c4c[nH]c5ccccc45)CC3)CC2)c1` (stereo not given), the inhibition was -2.94% in assay [1], -0.24% in assay [2] and -0.07% in assay [3].
In the case of `NC(=O)CN1CC=C(c2c[nH]c3ccc(Br)cc23)CC1`, the inhibition in assay [1] was -1.87%; in assay [2] it was 0.93%; in assay [3] it was 0.77%.
Regarding `O=C(Nc1ccccc1OC(F)(F)F)NC1CCC(CN2CCC(c3c[nH]c4ccccc34)CC2)CC1` (stereo not given), the inhibition was 2.64% and 17.3% in assay [1]; 3.83% and 26.1% in assay [2]; 0.62% and 10.3% in assay [3].
Consider `O=C(c1cc(C(=O)NCc2ccc(Cl)cc2)c(=O)n(Cc2ccc(Cl)cc2)c1)c1cc(Cl)ccc1O`, for which the inhibition in assay [1] was -1%; in assay [2], -1.29%; in assay [3], 3.58%.
On to `CC(Cc1ccc(OCCOc2ccccc2)cc1)NCC(O)c1cccc(Cl)c1` (stereo not given), for which the inhibition in assay [1] worked out at 0.57%; in assay [2] it was 1.43%; in assay [3], 1.19%.
As to `C#CCN1CCC2=C(C1)c1c(O)cc(C(C)C(C)CCc3ccc(F)cc3)cc1OC2(C)C` (stereo not given), the inhibition in assay [1] was 0.45%; in assay [2] it was -1.07%; in assay [3], -1.42%.
Take `CC(=O)Nc1ccc2[nH]cc(C3CCN(CC4CCC(NC(=O)/C=C/c5ccc(Cl)c(Cl)c5)CC4)CC3)c2c1` (stereo not given): the inhibition in assay [1] was -0.34% and -0.54%; in assay [2], -0.56% and -1.03%; in assay [3], 0.33% and -0.43%.
On to `COc1ccccc1CC(C)NCC(O)c1cccc(Cl)c1` (stereo not given), for which the inhibition in assay [1] is -0.34%; in assay [2], 4.23%; in assay [3], 1.87%.
For the molecule `COc1cc(CN2CCN(c3ccnc(N(C)C4CCN(C)CC4)n3)CC2)cc(Cl)c1O`, the inhibition in assay [1] was 5.87%; in assay [2], 7.29%; in assay [3], 6.73%.
